# Positions count from the first letter of the chain named.
# Key:
# Test in all cases: PBM; 200 nM protein, PBS
# Conditions in all cases: dsDNA, one strand shown
# ALX4 [1] = molecular target: ALX4 (Homo sapiens, UniProt Q9H161 200-286)
# ALX4 [2] = molecular target: ALX4 (Homo sapiens, UniProt Q9H161 200-286, Q225E)
# MSX2 [3] = molecular target: MSX2 (Homo sapiens, UniProt P35548 130-214, R199I)
# MSX2 [4] = molecular target: MSX2 (Homo sapiens, UniProt P35548 130-214)
# MSX2 [5] = molecular target: MSX2 (Homo sapiens, UniProt P35548 130-214, F161Y)
# MSX2 (Homo sapiens, UniProt P35548 130-214, F161Y), sequence (P35548 130-214 F161Y): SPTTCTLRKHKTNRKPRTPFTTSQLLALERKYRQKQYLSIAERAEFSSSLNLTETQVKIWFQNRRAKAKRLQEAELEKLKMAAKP
# ALX1 [6] = molecular target: ALX1 (Homo sapiens, UniProt Q15699 118-204, L144V)
# ALX1 (Homo sapiens, UniProt Q15699 118-204, L144V), sequence (Q15699 118-204 L144V): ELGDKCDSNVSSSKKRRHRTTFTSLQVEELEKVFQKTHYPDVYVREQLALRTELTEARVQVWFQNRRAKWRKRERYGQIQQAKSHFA
# ALX1 [7] = molecular target: ALX1 (Homo sapiens, UniProt Q15699 118-204, L144R)
# ALX1 (Homo sapiens, UniProt Q15699 118-204, L144R), sequence (Q15699 118-204 L144R): as the sequence (Q15699 118-204 L144V) above, with V27R counted along it
# ALX1 [8] = molecular target: ALX1 (Homo sapiens, UniProt Q15699 118-204)
# ALX1 (Homo sapiens, UniProt Q15699 118-204), sequence (Q15699 118-204): as the sequence (Q15699 118-204 L144V) above, with V27L counted along it
# PAX4 [9] = molecular target: T1, PAX4 (Homo sapiens, UniProt O43316 9-242, R200K)
# T1 sequence: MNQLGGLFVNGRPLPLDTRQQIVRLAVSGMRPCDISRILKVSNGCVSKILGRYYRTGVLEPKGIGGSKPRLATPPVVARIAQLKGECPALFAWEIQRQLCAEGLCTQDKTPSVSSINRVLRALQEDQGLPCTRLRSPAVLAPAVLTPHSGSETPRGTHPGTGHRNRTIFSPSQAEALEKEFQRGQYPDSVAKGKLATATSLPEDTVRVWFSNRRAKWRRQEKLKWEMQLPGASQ
# PRRX1 = PRRX1 (Homo sapiens, UniProt P54821 80-166, F113S)
# PRRX1, sequence (P54821 80-166 F113S): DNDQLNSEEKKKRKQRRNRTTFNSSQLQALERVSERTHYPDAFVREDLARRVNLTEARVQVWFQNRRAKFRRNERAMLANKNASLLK
# PAX4 [10] = molecular target: T2, PAX4 (Homo sapiens, UniProt O43316 9-242)
# T2 sequence: T1 sequence with K192R
# PAX4 [11] = molecular target: T3, PAX4 (Homo sapiens, UniProt O43316 9-242, R200Q)
# T3 sequence: T1 sequence with K192Q
# SHOX = SHOX (Homo sapiens, UniProt O15266 103-189, R173C)
# SHOX, sequence (O15266 103-189 R173C): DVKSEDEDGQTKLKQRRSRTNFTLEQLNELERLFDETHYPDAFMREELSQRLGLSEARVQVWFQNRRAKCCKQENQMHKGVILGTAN
# PAX4 [12] = molecular target: T4, PAX4 (Homo sapiens, UniProt O43316 9-242, F177V)
# T4 sequence: T1 sequence with F169V, K192R
# PAX4 [13] = molecular target: T5, PAX4 (Homo sapiens, UniProt O43316 9-242, F177Y)
# T5 sequence: T1 sequence with F169Y, K192R
# HESX1 [14] = molecular target: HESX1 (Homo sapiens, UniProt Q9UBX0 95-180, R109Q)
# HESX1 (Homo sapiens, UniProt Q9UBX0 95-180, R109Q), sequence (Q9UBX0 95-180 R109Q): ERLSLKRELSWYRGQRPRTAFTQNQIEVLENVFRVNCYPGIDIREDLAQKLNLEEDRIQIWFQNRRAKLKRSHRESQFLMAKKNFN
# ALX3 [15] = molecular target: ALX3 (Homo sapiens, UniProt O95076 139-225, L168V)
# ALX3 (Homo sapiens, UniProt O95076 139-225, L168V), sequence (O95076 139-225 L168V): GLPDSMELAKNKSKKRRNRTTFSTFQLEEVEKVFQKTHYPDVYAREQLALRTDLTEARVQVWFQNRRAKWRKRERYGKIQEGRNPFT
# HESX1 [16] = molecular target: HESX1 (Homo sapiens, UniProt Q9UBX0 95-180, F115L)
# HESX1 (Homo sapiens, UniProt Q9UBX0 95-180, F115L), sequence (Q9UBX0 95-180 F115L): as the sequence (Q9UBX0 95-180 R109Q) above, with Q15R, F21L counted along it
# PAX4 [17] = molecular target: T6, PAX4 (Homo sapiens, UniProt O43316 9-242, R227W)
# T6 sequence: T1 sequence with K192R, R219W
# ALX3 [18] = molecular target: ALX3 (Homo sapiens, UniProt O95076 139-225, N203Q)
# ALX3 (Homo sapiens, UniProt O95076 139-225, N203Q), sequence (O95076 139-225 N203Q): as the sequence (O95076 139-225 L168V) above, with V30L, N65Q counted along it
# ALX3 [19] = molecular target: ALX3 (Homo sapiens, UniProt O95076 139-225)
# ALX3 (Homo sapiens, UniProt O95076 139-225), sequence (O95076 139-225): as the sequence (O95076 139-225 L168V) above, with V30L counted along it
# ALX3 [20] = molecular target: ALX3 (Homo sapiens, UniProt O95076 139-225, L168Q)
# ALX3 (Homo sapiens, UniProt O95076 139-225, L168Q), sequence (O95076 139-225 L168Q): as the sequence (O95076 139-225 L168V) above, with V30Q counted along it
# ALX3 [21] = molecular target: ALX3 (Homo sapiens, UniProt O95076 139-225, N203S)
# ALX3 (Homo sapiens, UniProt O95076 139-225, N203S), sequence (O95076 139-225 N203S): as the sequence (O95076 139-225 L168V) above, with V30L, N65S counted along it
# PROP1 [22] = molecular target: PROP1 (Homo sapiens, UniProt O75360 56-141)
# PROP1 (Homo sapiens, UniProt O75360 56-141), sequence (O75360 56-141): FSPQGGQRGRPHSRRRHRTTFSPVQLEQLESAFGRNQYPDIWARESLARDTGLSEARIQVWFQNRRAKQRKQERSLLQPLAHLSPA
# PROP1 [23] = molecular target: PROP1 (Homo sapiens, UniProt O75360 56-141, R99H)
# PROP1 (Homo sapiens, UniProt O75360 56-141, R99H), sequence (O75360 56-141 R99H): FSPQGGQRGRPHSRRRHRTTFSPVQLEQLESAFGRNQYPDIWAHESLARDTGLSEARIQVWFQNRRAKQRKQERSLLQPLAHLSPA
# PROP1 [24] = molecular target: PROP1 (Homo sapiens, UniProt O75360 56-141, F88S)
# PROP1 (Homo sapiens, UniProt O75360 56-141, F88S), sequence (O75360 56-141 F88S): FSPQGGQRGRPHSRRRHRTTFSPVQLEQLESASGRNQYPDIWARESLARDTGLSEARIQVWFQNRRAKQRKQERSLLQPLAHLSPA
# HOXA4 = HOXA4 (Homo sapiens, UniProt Q00056 201-287, R217L)
# HOXA4, sequence (Q00056 201-287 R217L): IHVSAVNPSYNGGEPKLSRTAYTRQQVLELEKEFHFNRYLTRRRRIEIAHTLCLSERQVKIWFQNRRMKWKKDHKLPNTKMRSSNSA
# HOXB6 [25] = molecular target: HOXB6 (Homo sapiens, UniProt P17509 132-218, K202E)
# HOXB6 (Homo sapiens, UniProt P17509 132-218, K202E), sequence (P17509 132-218 K202E): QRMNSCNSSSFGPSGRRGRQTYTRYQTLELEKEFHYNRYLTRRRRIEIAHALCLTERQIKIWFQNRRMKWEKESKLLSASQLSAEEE
# HOXB6 [26] = molecular target: HOXB6 (Homo sapiens, UniProt P17509 132-218)
# HOXB6 (Homo sapiens, UniProt P17509 132-218), sequence (P17509 132-218): as the sequence (P17509 132-218 K202E) above, with E71K counted along it
# VAX1 [27] = molecular target: VAX1 (Homo sapiens, UniProt Q5SQQ9 86-172)
# VAX1 (Homo sapiens, UniProt Q5SQQ9 86-172), sequence (Q5SQQ9 86-172): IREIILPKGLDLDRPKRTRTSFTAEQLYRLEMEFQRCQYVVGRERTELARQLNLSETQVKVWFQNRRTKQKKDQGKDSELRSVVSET
# VAX1 [28] = molecular target: VAX1 (Homo sapiens, UniProt Q5SQQ9 86-172, T142I)
# VAX1 (Homo sapiens, UniProt Q5SQQ9 86-172, T142I), sequence (Q5SQQ9 86-172 T142I): as the sequence (Q5SQQ9 86-172) above, with T57I counted along it
# VAX1 [29] = molecular target: VAX1 (Homo sapiens, UniProt Q5SQQ9 86-172, K157R)
# VAX1 (Homo sapiens, UniProt Q5SQQ9 86-172, K157R), sequence (Q5SQQ9 86-172 K157R): as the sequence (Q5SQQ9 86-172) above, with K72R counted along it
# ALX4 (Homo sapiens, UniProt Q9H161 200-286), sequence (Q9H161 200-286): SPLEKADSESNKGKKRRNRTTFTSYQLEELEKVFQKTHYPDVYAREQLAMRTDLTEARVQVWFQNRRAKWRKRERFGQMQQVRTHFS
# ALX4 (Homo sapiens, UniProt Q9H161 200-286, Q225E), sequence (Q9H161 200-286 Q225E): as the sequence (Q9H161 200-286) above, with Q26E counted along it
# MSX2 (Homo sapiens, UniProt P35548 130-214, R199I), sequence (P35548 130-214 R199I): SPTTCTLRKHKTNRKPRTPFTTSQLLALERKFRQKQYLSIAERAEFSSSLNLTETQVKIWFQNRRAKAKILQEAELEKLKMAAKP
# MSX2 (Homo sapiens, UniProt P35548 130-214), sequence (P35548 130-214): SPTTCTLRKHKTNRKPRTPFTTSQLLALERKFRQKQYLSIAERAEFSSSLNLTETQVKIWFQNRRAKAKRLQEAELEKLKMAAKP
sequence,measurement,setting,value
CCTGCGAG,binding signal,ALX4 [1],"7.97 upbm affinity estimate (log intensity, higher = more binding, comparable within an allelic series)"
same,binding signal,ALX4 [2],"7.97 upbm affinity estimate (log intensity, higher = more binding, comparable within an allelic series)"
same,binding signal,MSX2 [3],"9.6 upbm affinity estimate (log intensity, higher = more binding, comparable within an allelic series)"
same,binding signal,MSX2 [4],"9.6 upbm affinity estimate (log intensity, higher = more binding, comparable within an allelic series)"
same,binding signal,MSX2 [5],"9.61 upbm affinity estimate (log intensity, higher = more binding, comparable within an allelic series)"
AATTTTCA,binding signal,ALX4 [1],"11.5 upbm affinity estimate (log intensity, higher = more binding, comparable within an allelic series)"
same,binding signal,ALX4 [2],"10.4 upbm affinity estimate (log intensity, higher = more binding, comparable within an allelic series)"
same,binding signal,ALX1 [6],"9.64 upbm affinity estimate (log intensity, higher = more binding, comparable within an allelic series)"
same,binding signal,ALX1 [7],"9.33 upbm affinity estimate (log intensity, higher = more binding, comparable within an allelic series)"
same,binding signal,ALX1 [8],"10 upbm affinity estimate (log intensity, higher = more binding, comparable within an allelic series)"
AATTAGAA,binding signal,PAX4 [9],"11.6 upbm affinity estimate (log intensity, higher = more binding, comparable within an allelic series)"
same,binding signal,PRRX1,"11.1 upbm affinity estimate (log intensity, higher = more binding, comparable within an allelic series)"
same,binding signal,PAX4 [10],"12.1 upbm affinity estimate (log intensity, higher = more binding, comparable within an allelic series)"
same,binding signal,PAX4 [11],"11.9 upbm affinity estimate (log intensity, higher = more binding, comparable within an allelic series)"
same,binding signal,SHOX,"9.39 upbm affinity estimate (log intensity, higher = more binding, comparable within an allelic series)"
same,binding signal,PAX4 [12],"10.5 upbm affinity estimate (log intensity, higher = more binding, comparable within an allelic series)"
same,binding signal,PAX4 [13],"10.9 upbm affinity estimate (log intensity, higher = more binding, comparable within an allelic series)"
same,binding signal,HESX1 [14],"8.83 upbm affinity estimate (log intensity, higher = more binding, comparable within an allelic series)"
same,binding signal,ALX3 [15],"9.7 upbm affinity estimate (log intensity, higher = more binding, comparable within an allelic series)"
same,binding signal,HESX1 [16],"7.75 upbm affinity estimate (log intensity, higher = more binding, comparable within an allelic series)"
same,binding signal,PAX4 [17],"10.9 upbm affinity estimate (log intensity, higher = more binding, comparable within an allelic series)"
CTCGATCC,binding signal,ALX4 [1],"8.2 upbm affinity estimate (log intensity, higher = more binding, comparable within an allelic series)"
same,binding signal,ALX4 [2],"8.33 upbm affinity estimate (log intensity, higher = more binding, comparable within an allelic series)"
GAGAGCGC,binding signal,ALX4 [1],"7.97 upbm affinity estimate (log intensity, higher = more binding, comparable within an allelic series)"
same,binding signal,ALX4 [2],"8.13 upbm affinity estimate (log intensity, higher = more binding, comparable within an allelic series)"
same,binding signal,ALX3 [18],"7.72 upbm affinity estimate (log intensity, higher = more binding, comparable within an allelic series)"
same,binding signal,ALX3 [19],"7.6 upbm affinity estimate (log intensity, higher = more binding, comparable within an allelic series)"
same,binding signal,ALX3 [20],"7.75 upbm affinity estimate (log intensity, higher = more binding, comparable within an allelic series)"
same,binding signal,ALX3 [15],"7.76 upbm affinity estimate (log intensity, higher = more binding, comparable within an allelic series)"
same,binding signal,ALX3 [21],"7.72 upbm affinity estimate (log intensity, higher = more binding, comparable within an allelic series)"
CACAGCTC,binding signal,ALX4 [1],"7.95 upbm affinity estimate (log intensity, higher = more binding, comparable within an allelic series)"
same,binding signal,ALX4 [2],"8.26 upbm affinity estimate (log intensity, higher = more binding, comparable within an allelic series)"
same,binding signal,PROP1 [22],"6.72 upbm affinity estimate (log intensity, higher = more binding, comparable within an allelic series)"
same,binding signal,PROP1 [23],"6.77 upbm affinity estimate (log intensity, higher = more binding, comparable within an allelic series)"
same,binding signal,PROP1 [24],"6.99 upbm affinity estimate (log intensity, higher = more binding, comparable within an allelic series)"
AAGTAATT,binding signal,ALX4 [1],"13 upbm affinity estimate (log intensity, higher = more binding, comparable within an allelic series)"
same,binding signal,ALX4 [2],"12 upbm affinity estimate (log intensity, higher = more binding, comparable within an allelic series)"
same,binding signal,HOXA4,"12 upbm affinity estimate (log intensity, higher = more binding, comparable within an allelic series)"
same,binding signal,ALX3 [21],"8.65 upbm affinity estimate (log intensity, higher = more binding, comparable within an allelic series)"
AAGGGGGA,binding signal,PAX4 [9],"9.21 upbm affinity estimate (log intensity, higher = more binding, comparable within an allelic series)"
same,binding signal,PAX4 [10],"9.23 upbm affinity estimate (log intensity, higher = more binding, comparable within an allelic series)"
same,binding signal,HOXB6 [25],"8.87 upbm affinity estimate (log intensity, higher = more binding, comparable within an allelic series)"
same,binding signal,PAX4 [11],"9.23 upbm affinity estimate (log intensity, higher = more binding, comparable within an allelic series)"
same,binding signal,PAX4 [12],"9.11 upbm affinity estimate (log intensity, higher = more binding, comparable within an allelic series)"
same,binding signal,PAX4 [13],"9.2 upbm affinity estimate (log intensity, higher = more binding, comparable within an allelic series)"
same,binding signal,PAX4 [17],"9.25 upbm affinity estimate (log intensity, higher = more binding, comparable within an allelic series)"
same,binding signal,HOXB6 [26],"8.75 upbm affinity estimate (log intensity, higher = more binding, comparable within an allelic series)"
CCGTCTAG,binding signal,ALX4 [1],"7.85 upbm affinity estimate (log intensity, higher = more binding, comparable within an allelic series)"
same,binding signal,ALX4 [2],"8.02 upbm affinity estimate (log intensity, higher = more binding, comparable within an allelic series)"
same,binding signal,MSX2 [3],"9.52 upbm affinity estimate (log intensity, higher = more binding, comparable within an allelic series)"
same,binding signal,MSX2 [4],"9.39 upbm affinity estimate (log intensity, higher = more binding, comparable within an allelic series)"
same,binding signal,VAX1 [27],"6.91 upbm affinity estimate (log intensity, higher = more binding, comparable within an allelic series)"
same,binding signal,MSX2 [5],"9.55 upbm affinity estimate (log intensity, higher = more binding, comparable within an allelic series)"
same,binding signal,VAX1 [28],"7.09 upbm affinity estimate (log intensity, higher = more binding, comparable within an allelic series)"
same,binding signal,VAX1 [29],"7.03 upbm affinity estimate (log intensity, higher = more binding, comparable within an allelic series)"
CGGGCCTC,binding signal,ALX4 [1],"8.16 upbm affinity estimate (log intensity, higher = more binding, comparable within an allelic series)"
same,binding signal,ALX4 [2],"8.25 upbm affinity estimate (log intensity, higher = more binding, comparable within an allelic series)"
same,binding signal,PROP1 [22],"6.76 upbm affinity estimate (log intensity, higher = more binding, comparable within an allelic series)"
same,binding signal,PROP1 [23],"6.84 upbm affinity estimate (log intensity, higher = more binding, comparable within an allelic series)"
same,binding signal,PROP1 [24],"6.55 upbm affinity estimate (log intensity, higher = more binding, comparable within an allelic series)"
